Source: PubChem BioAssay
KCNH2 3.1 block – inhibitors of human KCNH2 3.1 potassium channel isoform; activity change, % (tested at about 1.8 µM); AID 720553; actives 0.95% (n = 340,000); U2OS KCNH2 3.1, thallium flux FluxOr; stronger effect = lower value;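 active = maximum activity change below -70%; inconclusive = maximum activity change from -70% to -50%; inactive = maximum activity change above -50%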;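 note: thallium influx rate constant from kinetic fluorescence after stimulation buffer; % is set by controls: 0 for no effect and ±100 for the full control effect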
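U2OS cells transduced with KCNH2 3.1 mutant virus (1.77 x 10^8 /mL, 4 h), plated overnight at 37 C, loaded 45 min with FluxOr dye plus Red40 quencher. Thallium flux rate constant from kinetic reads after stimulation buffer, normalised to controls.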
MCF10A rerep – DNA re-replication induction in MCF 10a cells; MCF 10A DNA re-replication, Hoechst nuclear intensity, 48 h; Potency, µM (doses to about 46.1 µM), without a hit: top-dose activity, positive = re-replication, actives largely listed as activators; actives 2.9% (n = 350,000); AID 624296; note: potency is the fitted concentration of half-maximal effect; % of control where 0% means no effect; nearly all actives have a fitted effect of over 50% in size
KB-V1 MDR tox – KB-V1 MDR subline cytotoxicity | KB-V1 MDR cells viability, CellTiter-Glo, 72 h | Potency, µM (titrated, usually from 46.1 µM), most hits filed as cytotoxic | actives 3.4% (n = 400,000) | AID 1347076; note: potency is the fitted concentration of half-maximal effect; % is set by controls: 0 for no effect and ±100 for the full control effect; nearly all actives have a fitted effect of over 60% in size
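KB-V1 cells (P-gp-expressing MDR subline of KB-3-1) in phenol-red-free DMEM with 10% FBS were exposed to library compounds over a concentration series for 72 h at 37 degrees C. Viability read by CellTiter-Glo luminescence; concentration-effect curves fitted after normalization.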
KB-3-1 cytotox – kills parental KB-3-1 adenocarcinoma cells; KB-3-1 viability, CellTiter-Glo ATP luminescence, 72 h; Potency, µM (top dose mostly 46.1 µM), actives largely listed as cytotoxic; actives 1.4% (n = 400,000); AID 1347075; note: potency is the fitted concentration of half-maximal effect; % is set by controls: 0 for no effect and ±100 for the full control effect; nearly all actives have a fitted effect of over 60% in size
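Here the drug-naive KB-3-1 line serves as comparator for MDR sub-line selectivity; cells received compound titrations, 72 h at 37 °C, then CellTiter-Glo readout.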
SW480 rerep – induces DNA re-replication in SW480 colon adenocarcinoma cells. SW480 DNA re-replication, Hoechst DNA content imaging, 48 h. Potency, µM (highest dose often 46.1 µM), without a hit: at the highest dose re-replication activation, actives largely listed as activators. actives 1.8% (n = 340,000). AID 624297; note: potency is the fitted concentration of half-maximal effect; % of control where 0% means no effect; nearly all actives have a fitted effect of over 55% in size
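250 cells/well; 23 nL cpd via pin tool; 48 hr, 37 C, 5% CO2; Hoechst 40 min; imager read of total nuclear intensity, ex 405/em 500-530 nm.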
hERG WT inh – KCNH2 (human, wildtype) channel inhibition; actives 0.37% (n = 340,000); activity change, % at 1.84 µM; Q12809; AID 720551; U2OS, BacMam KCNH2, thallium flux FluxOr; stronger effect = lower value;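 active = maximum activity change below -70%; inconclusive = maximum activity change between -70% and -50%; inactive = maximum activity change above -50%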; note: % is set by controls: 0 for no effect and ±100 for the full control effect
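U2OS cells were transduced with wild-type KCNH2 virus (2.03 x 10^8 / mL) for 4 h at room temperature, then cultured overnight at 37 C. Thallium flux was read with FluxOr dye. Rate constants were normalized to DMSO controls.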
Numbers without * were called inactive; [ ] = another dose, or the depositor's remark. Hits are enriched below; roughly 7.6% of the tested compounds scored in any of these assays. Unless noted, calls come from the whole dose curve; as a rule, active = well fitted curve in the direction sought with a large enough effect; inconclusive = small, poorly fitted or top-dose-only effect, or another doubt; inactive = no such curve, though single readings can be large; an effect the other way counts as inactive or inconclusive.

Screening Cc1ccc(NC2=C(NCCO)C(=O)c3ccccc3C2=O)cc1 returned KCNH2 3.1 block 5.7, MCF10A rerep 19.2%, KB-V1 MDR tox inactive, KB-3-1 cytotox inconclusive, SW480 rerep inconclusive and hERG WT inh 7.1.
Screening NC(N)=Nc1nc(-c2ccccc2)c2cc(F)ccc2n1 returned KCNH2 3.1 block 14.5, MCF10A rerep inconclusive, KB-V1 MDR tox inactive, KB-3-1 cytotox 23.1µM*, SW480 rerep 8.1%[1.84 µM] and hERG WT inh -0.5.
Screening COc1ccc(N/C(N)=N/c2nc(C)cc(C)n2)cc1 returned KCNH2 3.1 block -14.5, KB-V1 MDR tox inactive, KB-3-1 cytotox inactive and hERG WT inh -3.8.
Screening COc1ccc(NC(=O)NCCCN2CCN(c3ccccc3F)CC2)cc1 returned KCNH2 3.1 block -40.2, MCF10A rerep -1.9%, KB-V1 MDR tox inactive, KB-3-1 cytotox inactive, SW480 rerep 0.1% and hERG WT inh 13.3.
Screening CC(=O)Nc1cccc(-c2ccnc3c2CC(C)(C(=O)NCc2cccc(Cl)c2)O3)c1 (stereo unspecified) returned KB-V1 MDR tox inconclusive and KB-3-1 cytotox 14.6µM*.
Screening COCCCN=C1NN=C(c2cc(C)n(-c3ccccc3)c2C)CS1 returned KCNH2 3.1 block 24.6, MCF10A rerep inconclusive, KB-V1 MDR tox inactive, KB-3-1 cytotox inactive, SW480 rerep inconclusive and hERG WT inh inactive.
`O=C(O)CNC(=O)c1ccccc1I` gave MCF10A rerep -1.8% and SW480 rerep -13.1%.
For NC(N)=NN=C(c1ccc(F)cc1)c1ccc(C(F)(F)F)cc1 the results were MCF10A rerep inconclusive, KB-V1 MDR tox inconclusive, KB-3-1 cytotox 3.66µM*, SW480 rerep 6.51µM* and hERG WT inh 14.7.
Cc1cccc(-c2nc(Nc3cccc(O)c3)c3ccccc3n2)c1 was read as KCNH2 3.1 block 0.8, MCF10A rerep 20.6µM*, KB-V1 MDR tox inactive, KB-3-1 cytotox inactive, SW480 rerep 8.4% and hERG WT inh 1.0.
`Cc1ccc(C(C)(C)C)cc1S(=O)(=O)Nc1cccc(S(=O)(=O)NC2=NCCC2)c1` gave KCNH2 3.1 block -2.7, MCF10A rerep 12.7%, KB-V1 MDR tox inactive, KB-3-1 cytotox inactive, SW480 rerep -4.7% and hERG WT inh -8.8.
CCOc1ccc(CN2C(=O)c3ccccc3Sc3ccc(C(=O)N4CCN(C)CC4)cc32)cc1 was read as KB-V1 MDR tox inactive and KB-3-1 cytotox inactive.
For CCN(CC)S(=O)(=O)c1cc(C(=O)NC2CCCCC2)ccc1C the results were KCNH2 3.1 block 11.4, MCF10A rerep 14.7%, KB-V1 MDR tox 13µM*, KB-3-1 cytotox inactive, SW480 rerep -2.4% and hERG WT inh -12.6.
Screening CCN1CCN(C(=O)c2cc(COc3ccc4ncccc4c3)on2)CC1 returned KCNH2 3.1 block -7.6, MCF10A rerep 13.3%, KB-V1 MDR tox 16.4µM*, KB-3-1 cytotox inactive, SW480 rerep -1.5% and hERG WT inh 10.4.
For Cc1ccc(C(C[N+](=O)[O-])Sc2ccc(N)cc2)cc1 (stereo unspecified) the results were KCNH2 3.1 block -5.8, MCF10A rerep 7.31µM*, KB-V1 MDR tox inconclusive, KB-3-1 cytotox inactive, SW480 rerep inconclusive and hERG WT inh 16.8.
